Test results reported in PubChem BioAssay.
Records with an inconclusive call do not appear. For some assays here: Measured potencies and affinities stand elsewhere. The source made the active and inactive calls. Unless noted, no stated cut-off is given here; in the data, active means fluorescence slope change above about 50%; inconclusive means mostly about 31% to 49%; inactive means weaker than that.

Experiments:
[1] = yeast 75Q aggregation reduction – 75Q-TubU reporter (AID 1593); conditions: Yeast 75Q polyglutamine aggregation reporter
[2] = restoration of touch response, mutant HTT neurons – whole organism, C. elegans mechanosensory neurons, N-terminal huntingtin (AID 1599); conditions: C. elegans polyQ-huntingtin mechanosensory neurons, stronger effect = higher value
[3] = blockers of cytochrome c efflux from mitochondria – biochemical, purified mitochondria (AID 1603); conditions: stronger effect = lower value;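 further: mouse liver mitochondria challenged with calcium chloride; signal normalized to the plate average as 100%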
[4] = polyglutamine aggregate formation blockers (AID 1604); conditions: polyglutamine-induced protein aggregation inhibition assay; stronger effect = higher value; tested at 2.5 µM
[5] = glutamate transport activators, MN-1 cells, MN-1 cell line (AID 1612); conditions: MN-1 motor neuron cells, stronger effect = higher value;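 further: tested at 1 µM final; 0% = mean of DMSO vehicle wells on each plate; positive means more glutamate uptake than control and negative means less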
[6] = 75Q-TubH aggregate inhibition, S. cerevisiae, yeast (AID 1616); conditions: S. cerevisiae 75Q-TubH polyglutamine aggregation suppression; stronger effect = higher value
[7] = target: ATP-dependent translocase ABCB1 (Homo sapiens) (UniProt P08183); assay: P-glycoprotein substrate transport blockade – cell-based (AID 377); conditions: MDR1-expressing cells, fluorescent substrate accumulation slope; stronger effect = higher value; concentration not given here
[8] = target: NAD(+) hydrolase SARM1 (Homo sapiens) (UniProt Q6SZW1); assay: blocking NAD cleavage by SARM1 SAM-TIR – cell lysate, NAD-Glo luminescence (AID 1508614;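 active means compound whose remaining NAD level is above about 45 nM, limit read from the data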); conditions: SAM-TIR HEK293T lysate NADase, at 1 µM, stronger effect = higher value
NAD(+) hydrolase SARM1 (Homo sapiens), sequence (Q6SZW1 whole entry, looked up): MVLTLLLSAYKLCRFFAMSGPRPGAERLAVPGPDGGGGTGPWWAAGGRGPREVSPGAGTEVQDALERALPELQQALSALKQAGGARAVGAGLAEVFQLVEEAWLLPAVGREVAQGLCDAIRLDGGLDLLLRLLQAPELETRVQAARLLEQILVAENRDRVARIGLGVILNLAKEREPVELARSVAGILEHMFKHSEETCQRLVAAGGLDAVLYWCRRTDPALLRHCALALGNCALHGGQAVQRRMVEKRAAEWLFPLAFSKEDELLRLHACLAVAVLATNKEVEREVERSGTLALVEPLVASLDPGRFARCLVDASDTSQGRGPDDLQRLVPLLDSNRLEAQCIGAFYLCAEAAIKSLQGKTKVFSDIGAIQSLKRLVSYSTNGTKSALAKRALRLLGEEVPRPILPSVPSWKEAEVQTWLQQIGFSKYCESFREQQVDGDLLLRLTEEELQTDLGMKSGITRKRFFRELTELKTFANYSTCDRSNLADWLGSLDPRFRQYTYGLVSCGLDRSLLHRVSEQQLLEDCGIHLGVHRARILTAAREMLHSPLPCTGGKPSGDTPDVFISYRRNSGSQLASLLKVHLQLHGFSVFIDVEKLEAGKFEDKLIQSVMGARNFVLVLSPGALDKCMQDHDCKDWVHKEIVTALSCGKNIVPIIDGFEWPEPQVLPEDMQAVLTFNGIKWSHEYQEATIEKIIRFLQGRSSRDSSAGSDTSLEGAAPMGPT

ATP-dependent translocase ABCB1 (Homo sapiens), sequence (P08183 whole entry, looked up): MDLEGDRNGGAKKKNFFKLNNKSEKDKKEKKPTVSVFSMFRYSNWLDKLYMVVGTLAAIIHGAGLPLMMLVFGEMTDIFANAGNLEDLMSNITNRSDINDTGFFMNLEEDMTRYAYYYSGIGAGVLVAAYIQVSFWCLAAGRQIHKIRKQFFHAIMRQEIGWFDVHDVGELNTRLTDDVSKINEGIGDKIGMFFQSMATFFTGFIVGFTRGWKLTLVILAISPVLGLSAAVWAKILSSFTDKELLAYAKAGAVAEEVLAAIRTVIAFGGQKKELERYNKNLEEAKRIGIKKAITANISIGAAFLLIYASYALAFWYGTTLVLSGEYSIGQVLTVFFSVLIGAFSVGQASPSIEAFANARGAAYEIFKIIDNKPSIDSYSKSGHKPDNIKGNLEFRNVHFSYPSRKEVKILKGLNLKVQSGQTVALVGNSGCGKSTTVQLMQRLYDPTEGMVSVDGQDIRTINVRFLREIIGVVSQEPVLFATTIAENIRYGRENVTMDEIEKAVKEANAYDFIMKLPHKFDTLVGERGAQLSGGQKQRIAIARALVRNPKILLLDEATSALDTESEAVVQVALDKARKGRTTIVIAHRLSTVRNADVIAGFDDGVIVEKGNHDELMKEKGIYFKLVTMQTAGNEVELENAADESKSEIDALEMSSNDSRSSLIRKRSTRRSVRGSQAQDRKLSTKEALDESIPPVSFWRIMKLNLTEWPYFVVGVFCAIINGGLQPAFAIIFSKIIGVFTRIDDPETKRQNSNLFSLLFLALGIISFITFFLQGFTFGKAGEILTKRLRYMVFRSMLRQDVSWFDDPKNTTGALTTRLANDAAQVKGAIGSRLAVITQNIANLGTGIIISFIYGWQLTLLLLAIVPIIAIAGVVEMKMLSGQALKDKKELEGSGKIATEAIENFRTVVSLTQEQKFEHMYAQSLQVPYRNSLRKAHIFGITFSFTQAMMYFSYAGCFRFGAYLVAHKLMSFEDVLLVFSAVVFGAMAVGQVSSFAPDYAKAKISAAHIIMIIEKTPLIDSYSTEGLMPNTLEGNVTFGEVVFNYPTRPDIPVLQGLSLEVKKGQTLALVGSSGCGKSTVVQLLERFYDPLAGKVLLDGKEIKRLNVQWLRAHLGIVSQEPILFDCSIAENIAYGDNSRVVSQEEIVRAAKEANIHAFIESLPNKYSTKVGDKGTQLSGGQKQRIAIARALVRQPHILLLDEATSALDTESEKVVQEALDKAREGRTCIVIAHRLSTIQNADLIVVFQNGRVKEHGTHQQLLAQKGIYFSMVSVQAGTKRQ

Row | SMILES | score [1] | rescue above control [2] | cytochrome c release ratio [3] | inhibition of aggregation [4] [%] | glutamate uptake change [5] [%] | aggregation suppression score [6] | fluorescence slope change [7] | remaining NAD [8]
1 | N.N.O=C(O)C1(C(=O)O)CCC1.[Pt] | 1.14 | 12.6 | 0.66 | 37.7 | -9.42 | 1.13 | – | –
2 | CN1CCc2cccc3c2[C@H]1Cc1ccc(O)c(O)c1-3 | – | – | – | – | – | – | 65.8% (active) | 53 nM (active)
